# The panel holds about 83,000 compounds, 20% with a hit somewhere; the sample as a whole holds those more often.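 Cell lines were cultured in 96-well plates, exposed to a single compound concentration, and assessed for percent growth 48 hours later.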 Unmarked numbers belong to inactive results. Calls of active or inactive are those of the source. The calls were made as follows: active = growth percent below 10; inactive = the rest.
# Key:
# Experiment in all cases: NCI-60 one-dose screen, 48 h (100 = growth as untreated, 0 = no growth, -100 = all killed)
# Details in all cases: 10 µM unless noted
# SR leukemia = tested on: SR leukemia
# RPMI-8226 leukemia = tested on: RPMI-8226 leukemia
# OVCAR-8 ovarian = tested on: OVCAR-8 ovarian
# OVCAR-5 ovarian = tested on: OVCAR-5 ovarian
# OVCAR-4 ovarian = tested on: OVCAR-4 ovarian
# SK-OV-3 ovarian = tested on: SK-OV-3 ovarian
# IGROV1 ovarian = tested on: IGROV1 ovarian
# OVCAR-3 ovarian = tested on: OVCAR-3 ovarian
# HS 578T breast = tested on: HS 578T breast
# NCI/ADR-RES ovarian = tested on: NCI/ADR-RES ovarian
# T-47D breast = tested on: T-47D breast
# BT-549 breast = tested on: BT-549 breast
# MDA-MB-435 melanoma = tested on: MDA-MB-435 melanoma
# SW-620 colon = tested on: SW-620 colon
# MCF7 breast = tested on: MCF7 breast
# HCT-116 colon = tested on: HCT-116 colon
# HCC-2998 colon = tested on: HCC-2998 colon
# KM12 colon = tested on: KM12 colon
Compound,growth (SR leukemia),growth (RPMI-8226 leukemia),growth (OVCAR-8 ovarian),growth (OVCAR-5 ovarian),growth (OVCAR-4 ovarian),growth (SK-OV-3 ovarian),growth (IGROV1 ovarian),growth (OVCAR-3 ovarian),growth (HS 578T breast),growth (NCI/ADR-RES ovarian),growth (T-47D breast),growth (BT-549 breast),growth (MDA-MB-435 melanoma),growth (SW-620 colon),growth (MCF7 breast),growth (HCT-116 colon),growth (HCC-2998 colon),growth (KM12 colon)
Cc1cccc(NC(=O)c2sc3nc4c(cc3c2N)C(=O)CCC4)c1,26.2%,31.6%,52.2%,44.6%,40.1%,35.3%,-4.52% (active),7.66% (active),18.6%,17.4%,44%,41.6%,-52.8% (active),26.6%,22.6%,29.3%,33.7%,21.4%
COCCCNc1nc(NC(=O)c2ccc(F)cc2C)cc(-c2cccnc2)n1,110%,90.2%,91.6%,106%,117%,108%,109%,106%,94%,94.2%,89.4%,103%,103%,109%,103%,101%,103%,104%
O=[N+]([O-])c1cccc(-c2nc3sccn3c2-c2ccnc(NCCCNS(=O)(=O)c3ccc(Br)cc3)n2)c1,51.8%,9.86% (active),28.2%,114%,32.7%,92.5%,41.6%,51.2%,87.7%,23.1%,1.8% (active),38%,46.6%,98.1%,34%,56.9%,102%,40.5%
Cc1ccc(N)cc1F,121%,121%,96.4%,109%,113%,102%,104%,102%,86.4%,94.2%,184%,116%,100%,107%,94.2%,86.8%,106%,99.7%
COc1cc(-c2nc3ccccc3s2)ccc1NC(=O)COc1ccc(Cl)cc1,83.6%,63.5%,-3.09% (active),61.8%,6.47% (active),87.1%,24.6%,42.4%,44.7%,33.2%,23%,87.6%,72%,87.6%,40.4%,44.9%,85.1%,45.6%
COc1cc2c(c(OC)c1OC)-c1ccc(N=NC(N)=S)c(=O)cc1[C@@H](NC(C)=O)CC2,15%,30.8%,1.13% (active),48.5%,33.5%,12.1%,5.37% (active),-52.2% (active),24.2%,82.1%,62.2%,-37.5% (active),0.0927% (active),17.3%,8.57% (active),-28.4% (active),-13.6% (active),-31.1% (active)
Cc1cc(Cl)ccc1Nc1nc(C(F)(F)F)ccc1C(=O)N/N=C/c1ccc(F)cc1,-30.8% (active),-41.5% (active),23.1%,18.6%,5.75% (active),21.3%,8.97% (active),9.84% (active),4.52% (active),10.5%,28.4%,3.74% (active),31.9%,12.7%,-15.2% (active),8.67% (active),12.4%,7.78% (active)
O=C1c2cccnc2C(=O)c2c1c(C(=O)OCCN1CCOCC1)c1ccccn21,-10.1% (active),10.1%,9.13% (active),-9.33% (active),24.2%,-0.946% (active),1.32% (active),-6.91% (active),30.3%,5.58% (active),9.37% (active),-13.3% (active),-36% (active),6.61% (active),-45.9% (active),-1.07% (active),10.7%,22.2%
Cc1nc2sc(C(=O)Nc3cccc4c3OCCO4)c(N)c2cc1C(C)O (stereo unspecified),26.4%,26.5%,49.5%,73.7%,69.4%,-11.4% (active),49%,7.73% (active),33.5%,31%,-13.2% (active),56.1%,-39.2% (active),22.4%,11.2%,31.3%,66.5%,20.7%
C(=N\Nc1nnn(Cc2ccccc2)n1)/c1ccccc1,17.2%,31.2%,39.8%,93.1%,79.4%,35.9%,50.4%,-38.1% (active),36.5%,-0.167% (active),45.6%,46.5%,-26.1% (active),35.2%,27.5%,43.8%,45.6%,19.4%
CCOC(=O)/C=C/C(=O)[C@H](CC(C)C)NC(=O)[C@H](Cc1ccccc1)NC(=O)OCc1ccccc1,-8.81% (active),-19.9% (active),72.8%,90.8%,91.9%,102%,75.6%,30%,93.4%,89.6%,8.32% (active),69.2%,75.8%,13.8%,19.7%,47.6%,99.2%,94.5%
Oc1ccccc1N=Cc1c(O)ccc2ccccc12,37.5%,26.5%,97.8%,87.3%,74.8%,84.6%,58.9%,64.2%,64.9%,56.8%,63%,54.5%,79.1%,85.7%,70.4%,70.6%,92.4%,59.1%
CC(=O)C1=C(O)C=C2Oc3c(C(=O)/C=C/c4cc(C(F)(F)F)cc(C(F)(F)F)c4)c(O)c(C)c(O)c3[C@]2(C)C1=O,-29.3% (active),-18.8% (active),-29.1% (active),-6.52% (active),12.5%,-32.9% (active),-6.87% (active),-50.5% (active),-12.2% (active),-48.2% (active),-18.7% (active),-29.6% (active),-33.9% (active),-10.2% (active),-42% (active),-30% (active),-87.4% (active),-46% (active)
CC#Cc1nc2ccccc2c(=O)[nH]1,39.4%,2.5% (active),42%,76.4%,18.4%,112%,14%,4.22% (active),58.7%,55%,67.3%,20.4%,25.6%,40.8%,23.5%,41.1%,13.7%,41.1%
COc1cc(OC)c(/C=C/c2cc[n+](C)c3ccccc23)c(OC)c1,-16.8% (active),-2.59% (active),-8.8% (active),49.4%,13.6%,-10.8% (active),6.79% (active),-26.6% (active),18.8%,91.3%,9.89% (active),24%,4.33% (active),19.8%,5.4% (active),11.4%,10%,-19.9% (active)
CCCCCCCCCC(=O)Oc1ccc(/C(=C(/C)Cc2cccc(OC)c2)c2ccc(OCCN(C)C)cc2)cc1,106%,106%,108%,101%,115%,113%,110%,109%,108%,98.4%,69.4%,108%,103%,104%,58.2%,102%,100%,104%
CN1CCN(Cc2ccc(NC(=O)c3cncc(C#Cc4cncc5nccnc45)c3)cc2C(F)(F)F)CC1,63.7%,36.9%,62.1%,36.4%,38.9%,74.7%,22.2%,69.9%,39.6%,72.4%,46.5%,82.8%,21.9%,26.4%,33.8%,20.2%,33.6%,13.9%
